Screening results deposited in PubChem by Broad Institute.
Hits are enriched below; roughly 6.7% of the tested compounds scored in any of these assays.
T cruzi growth-1: inhibitors of T. cruzi proliferation; 77,000 compounds, 5.9% hits; T. cruzi beta-gal in NIH3T3, GalScreen luminescence, 90 h; AID 624255; inhibition, % at 8.34 µM;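 active = mean inhibition above about 93%, with at least 55% of replicates each passing it, limit read from the data, passing the limit was not always enough; inconclusive = only one of those two conditions holds; inactive = neither condition holds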
Pf Dd2 inh: P. falciparum Dd2 growth inhibition. SYBR Green, 72 h; stronger effect = lower value. activity change, % at 10 µM. 94,000 compounds, 2.3% hits. AID 1159554; in the data active = activity change below about -80%; inconclusive = no clear call, values can overlap the other calls
C diff growth: inhibitors of Clostridium difficile growth; growth activity, negative = inhibition, % at 16 µg/mL (by protocol); AID 1259249; Clostridium difficile clinical isolate growth, OD600, 24 h; stronger effect = lower value; 86,000 compounds, 0.25% hits;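 active = mean growth activity at or below -80% and every replicate also at or below -80%; inconclusive = mean at or below -80% but some replicate above -80%; inactive = mean growth activity above -80%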;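 also: 0% = DMSO wells and -100% = levofloxacin 16 µg/mL wells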
T cruzi growth-2: blocks T. cruzi growth in NIH3T3 host cells; shares compounds with T cruzi growth-1; T. cruzi beta-gal in NIH3T3, GalScreen luminescence, 90 h; inhibition, % at 8.35 µM; 5,600 compounds, 72% hits; AID 651739;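 active = mean replicate inhibition above about 95% and at least 55% of replicates individually reaching it, limit read from the data; inconclusive = only one of the two criteria is met; inactive = neither criterion is met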
T cruzi growth-3: inhibitors of T. cruzi proliferation. 5,600 compounds, 21% hits. shares compounds with T cruzi growth-1. T. cruzi beta-gal in NIH3T3, GalScreen luminescence, 90 h. inhibition, % at 2.09 µM;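 active = mean inhibition above about 95%, with at least 55% of replicates also reaching it, limit read from the data; inconclusive = meets just one of the two conditions; inactive = meets neither condition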;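 also: plate controls were neutral control median for no effect and positive control median for full effect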
3T3 cytotox: NIH/3T3 (mouse) viability loss; cytotoxicity (signal decrease), % at 8.35 µM; 5,600 compounds, 14% hits; NIH/3T3 viability, CellTiter-Glo ATP luminescence, 90 h; shares compounds with T cruzi growth-1; AID 651742;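 active = mean signal decrease across replicates above about 35% based on untreated-well scatter, with enough replicates individually passing, limit read from the data; inconclusive = no rule stated though some were filed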;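 also: 0% = median of neutral control wells and 100% = median of positive control wells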
NIH3T3 tox 2: NIH/3T3 (mouse) viability loss | AID 651744 | 5,600 compounds, 56% hits | inhibition, % at 24.9 µM | NIH/3T3 viability, CellTiter-Glo ATP luminescence, 90 h | shares compounds with T cruzi growth-1;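 active = mean loss of cell viability signal at or above a set limit, and enough replicates individually reaching it; inconclusive = meets only the mean limit or only the replicate share; inactive = meets neither condition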;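 also: 0% = median of neutral control wells and 100% = median of positive control wells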
Starred values were filed as active, the others as inactive; u = inconclusive; x = not tested or not shown.

SMILES	T cruzi growth-1	Pf Dd2 inh	C diff growth	T cruzi growth-2	T cruzi growth-3	3T3 cytotox	NIH3T3 tox 2
C[C@@H]1CN([C@@H](C)CO)C(=O)c2cc(NC(=O)Nc3ccccc3)ccc2O[C@@H](C)CCCCO[C@@H]1CN(C)C(=O)Nc1ccc2c(c1)OCO2	11.4	-49.2	3.3	x	x	x	x
CC(C)NC(=O)Nc1ccc2c(c1)CC(=O)N([C@H](C)CO)C[C@H](C)[C@@H](CN(C)S(=O)(=O)c1cn(C)cn1)O2	6.8	36.2	-3.0	x	x	x	x
C[C@H](CO)N1C[C@H](C)[C@@H](CN(C)C(=O)C2CCCCC2)OCCCC[C@H](C)Oc2ccc(NC(=O)Cc3ccccc3)cc2C1=O	59.5	-34.2	15.2	x	x	x	x
COc1ccc(S(=O)(=O)N(C)C[C@@H]2Oc3cc(-c4ccccc4OC)ccc3S(=O)(=O)N([C@H](C)CO)C[C@@H]2C)cc1	126.8*	-50.0	6.1	109.7*	81.6	32.1	63.2*
CN1C(=O)c2cc(NC(=O)c3cccc(Cl)c3)ccc2OC[C@H]2O[C@@H](CC(=O)NC3CCCCC3)CC[C@H]21	106.7*	-9.8	-2.4	103.6*	44.6	26.9	37.7*
O=C(C1CCC1)N1CC(=O)N2[C@H](CO)[C@H](c3ccc(C#CCc4ccccc4)cc3)[C@H]2C1	x	-12.5	-14.9	x	x	x	x
C[C@@H]1CN([C@H](C)CO)C(=O)Cc2cc(NC(=O)c3ccncc3)ccc2O[C@H]1CN(C)S(=O)(=O)c1ccccc1	x	-1.0	0.0	x	x	x	x
CCC(=O)N1CCCCN2[C@@H](CO)[C@H](c3ccc(C#Cc4cccnc4)cc3)[C@@H]2C1	77.5	0.0	3.8	x	x	x	x
COc1ccc2c3c(n(C)c2c1)[C@@H](CO)NCC31CCN(Cc2ccncc2)CC1	x	-68.7	8.1	x	x	x	x
Cc1ccc(F)cc1S(=O)(=O)N[C@@H]1CCN(C(=O)c2ccc(OC(C)C)cc2)C1	x	x	5.9	x	x	x	x
C[C@@H]1CCCCO[C@H](CN(C)Cc2ccc(C(F)(F)F)cc2)[C@@H](C)CN([C@H](C)CO)C(=O)c2cc(NC(=O)C3CCCCC3)ccc2O1	70.2	-27.8	3.0	x	x	x	x
Cc1ccccc1S(=O)(=O)N[C@H]1CC[C@@H](CCn2cc(-c3ccccc3)nn2)O[C@H]1CO	35.9	-31.6	-6.6	x	x	x	x
COC(=O)N(C)C[C@H]1OCc2ccccc2-c2c(n(C)c3ccccc23)C(=O)N([C@@H](C)CO)C[C@H]1C	-15.8	-14.4	x	x	x	x	x
C[C@@H]1CN([C@H](C)CO)C(=O)c2cc(C#Cc3ccccn3)cnc2O[C@@H]1CN(C)Cc1cncnc1	77.7	17.0	-1.0	x	x	x	x
COc1ccc2c3c(n(C)c2c1)[C@@H](CO)N(CC1CC1)CC31CN(C(=O)c2ccc3c(c2)OCO3)C1	x	-74.1	3.4	x	x	x	x
C[C@@H]1CN([C@H](C)CO)S(=O)(=O)c2ccc(-c3ccccc3)cc2O[C@H]1CN(C)Cc1cccc(F)c1	118.4*	-54.7	40.2	100.9*	104.2*	116.6*	103.4*
Cc1ccc(-c2ccc([C@@H]3[C@H]4CN(C(=O)Nc5cccc(F)c5)CCCCN4[C@H]3CO)cc2)cc1	98.9*	10.0	50.4	99.6*	108.2*	46.7*	103.8*
COCC(=O)N1[C@H](CO)[C@@H]2c3ccccc3N(C(=O)NC(C)C)C[C@@H]21	x	34.9	-6.1	x	x	x	x
CNC[C@H]1OCCCC[C@H](C)Oc2ccc(NC(=O)CCC(F)(F)F)cc2C(=O)N([C@@H](C)CO)C[C@@H]1C	35.1	8.4	-2.9	x	x	x	x
COc1ccccc1NC(=O)N(C)C[C@@H]1Oc2ncc(C#CCC(C)C)cc2C(=O)N([C@@H](C)CO)C[C@H]1C	104.2*	-68.5	-3.6	105.8*	63.0	-4.6	2.8
O=C(Nc1ccccc1F)N1CCCCN2[C@H](C1)[C@@H](c1ccc(C#Cc3cccnc3)cc1)[C@@H]2CO	103.9*	-14.4	3.2	105.8*	39.4	26.0	65.5*
C[C@H]1CN([C@@H](C)CO)C(=O)Cc2cc(NC(=O)c3ccncc3)ccc2O[C@@H]1CN(C)Cc1ccc(Oc2ccccc2)cc1	84.9	-9.5	-10.2	x	x	x	x
CCC(=O)N(C)C[C@H]1Oc2ncc(-c3ccccc3OC)cc2C(=O)N([C@@H](C)CO)C[C@H]1C	-60.3	-2.6	0.9	x	x	x	x
CCC(=O)N1CCCCN2[C@H](CO)[C@@H](c3ccc(-c4cccnc4)cc3)[C@@H]2C1	59.7	21.2	-8.5	x	x	x	x
CC=Cc1ccc2n(c1=O)C[C@H]1[C@H](CO)[C@@H](C(=O)N(C)C)[C@@H]2N1C(=O)c1ccc(F)cc1 (mixture of isomers)	-58.0	x	-4.7	x	x	x	x
SMILES	T cruzi growth-1	Pf Dd2 inh	C diff growth	T cruzi growth-2	T cruzi growth-3	3T3 cytotox	NIH3T3 tox 2
C[C@@H]1CN([C@@H](C)CO)C(=O)Cc2cc(NC(=O)Cc3ccccc3)ccc2O[C@H]1CN(C)Cc1ccc2c(c1)OCO2	79.3	-25.1	-0.3	x	x	x	x
OC[C@@H]1[C@H](c2ccc(C#CC3(O)CCCC3)cc2)[C@H]2CN(Cc3cccnc3)CCCCN12	119.6*	-8.1	-0.5	107.4*	91.5	31.0	31.7*
C/C=C/c1ccc([C@H]2[C@@H](CO)N[C@@H]2CNC(=O)CC2CC2)cc1	4.7	4.2	-2.6	x	x	x	x
CNC[C@@H]1Oc2c(NC(=O)NC(C)C)cccc2C(=O)N([C@@H](C)CO)C[C@@H]1C	-5.9	9.5	4.8	x	x	x	x
COC(=O)C[C@H]1CC[C@H]2[C@H](COc3ccc(NC(=O)c4cccc(OC)c4)cc3C(=O)N2C)O1	-68.0	-6.6	-7.6	x	x	x	x
C[C@@H]1CN([C@H](C)CO)C(=O)c2cc(NS(=O)(=O)c3ccc(F)cc3)ccc2O[C@@H](C)CCCCO[C@@H]1CN(C)Cc1ccc2c(c1)OCO2	102.2*	-68.6	x	89.5	105.5*	71.3*	105.2*
COc1cccc(S(=O)(=O)N2CCCCN3[C@H](C2)[C@@H](c2ccc(-c4cccnc4)cc2)[C@@H]3CO)c1	113.6*	-64.6	-2.4	111.6*	83.7	22.8	51.1*
Cc1ccc(S(=O)(=O)N(C)C[C@@H]2Oc3ccc(NC(=O)CCCCCC(=O)Nc4ccccc4N)cc3CC(=O)N([C@@H](C)CO)C[C@H]2C)cc1	15.7	-68.4	-6.0	x	x	x	x
COc1ccc(NC(=O)Nc2ccc3c(c2)C(=O)N([C@H](C)CO)C[C@H](C)[C@@H](CN(C)S(=O)(=O)c2ccc(C)cc2)OCCCC[C@@H](C)O3)cc1	-57.2	-66.0	x	x	x	x	x
C[C@@H]1CN([C@@H](C)CO)C(=O)c2cc(NC(=O)Nc3ccccc3)ccc2O[C@@H]1CN(C)C(=O)NC1CCCCC1	x	-11.3	11.0	x	x	x	x
CN(C)C(=O)c1ccc(-c2ccc([C@@H]3[C@@H](C#N)N(C(=O)C4CC4)[C@H]3CO)cc2)cc1	103.9*	-31.2	-19.1	99.2*	u	2.0	63.3*
